Compound activity deposited in PubChem by The Scripps Research Institute Molecular Screening Center.
DAX1 inh-1 – DAX1 (NR0B1) inhibition, primary screen; HEK293T StAR-luciferase reporter, SF-1/DAX-1 repression relief; inhibition, % at 6.8 µM; 1.1% of 370,000 active; AID 652010;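 active means inhibition above the mean over all tested compounds plus 3 SD, cut at about 3.6% in these data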;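 further: 0% = DAX-1 cells with DMSO and 100% = cells lacking DAX-1 with DMSO; higher inhibition means more luminescence from relief of DAX-1 repression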
hgDAF-12 ag – agonists of H. glycines DAF-12 nuclear receptor | HEK293 GAL4-hgDAF12 UAS-luciferase reporter, agonist luminescence; normalized to butyrate control | 1.8% of 370,000 active | AID 687014 | activation, % at 6.8 µM;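 active means activation above a cutoff set at the mean of all screened compounds plus 3 SD, cut at about 10% in these data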;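 further: 0% = DMSO wells and 100% = sodium butyrate wells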
DAX1 inh-2 – inhibits human nuclear receptor DAX1 | P51843 | HEK293 Gal4-DAX1 luciferase reporter, luminescence | inhibition, % at 6.75 µM | 0.99% of 340,000 active | AID 504766;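 active means inhibition above the mean over all tested compounds plus 3 SD, cut at about 4.2% in these data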;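 further: 0% = DAX1-transfected cells with DMSO and 100% = empty-vector control cells with DMSO; inhibition shows as a rise in luminescence from relieved DAX1 repression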
Target sequence (P51843 207-470 limits assumed): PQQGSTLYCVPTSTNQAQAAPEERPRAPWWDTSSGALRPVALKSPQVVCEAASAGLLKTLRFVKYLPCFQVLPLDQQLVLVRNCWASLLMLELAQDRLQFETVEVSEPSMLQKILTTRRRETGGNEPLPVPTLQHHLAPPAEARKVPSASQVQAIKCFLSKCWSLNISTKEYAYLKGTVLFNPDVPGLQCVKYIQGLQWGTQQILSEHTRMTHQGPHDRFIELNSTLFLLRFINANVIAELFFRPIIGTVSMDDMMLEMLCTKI
ssDAF12 agonist – S. stercoralis DAF-12 activation, primary screen. HEK293 ssDAF-12/GRIP1 lit1-tk-luc reporter, luminescence; % of 3 µM dafachronic acid response. activation, % at 6.8 µM. 1% of 370,000 active. AID 652126;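 active means activation above the mean over all tested compounds plus 3 SD, cut at about 0.9% in these data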;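 further: 0% = DMSO-only wells and 100% = 3 µM delta7-dafachronic acid wells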
hcDAF12 agonist – H. contortus DAF-12 activation, primary screen; activation, % at 6.8 µM; 1.4% of 370,000 active; HEK293 hcDAF-12 lit1-tk-luc reporter, luminescence; 0% DMSO, 100% Δ7-dafachronic acid; AID 652067;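 active means activation above the mean of all tested compounds plus 3 SD, cut at about 5.5% in these data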;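 further: 100% = response to 3 µM Δ7-dafachronic acid high control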
* marks the source's active call; other numbers are inactive results; · = no result given. The list is not random: actives were taken first. Their share in the collection is about 4.1%.

SMILES | DAX1 inh-1 | hgDAF-12 ag | DAX1 inh-2 | ssDAF12 agonist | hcDAF12 agonist
Cc1sc2nc(CN3CCOCC3)nc(NS(=O)(=O)c3ccccc3)c2c1C | 0 | 2 | 6.3* | -1 | -1
O=C(NC(=S)Nc1cccc(O)c1)C12CC3CC(CC(C3)C1)C2 | 1 | 4 | 1 | -1 | 1
Cc1nc(CNC(=O)c2cc(COc3c(F)cccc3F)on2)cs1 | 0 | -1 | 6.3* | -2 | 1
FC(F)(F)Oc1ccc(Nc2nc3ccccc3o2)cc1 | 1 | 9 | 3 | 0 | 5.7*
Cc1ccccc1NC(=O)N1CCNC(=O)C1CC(=O)Nc1cc(Cl)ccc1Cl (configuration not stated) | 1 | 0 | 0 | -1 | 0
O=C(COC(=O)c1cncc(Br)c1)Nc1ccc(N2CCCCC2)cc1 | -1 | 1 | 1 | 1.8* | 4
O=C(NC1CCCCC1)C(c1ccnc2ccccc12)n1c(=O)c(-c2ccco2)nc2ccccc21 (configuration not stated) | 2 | 4 | · | 1.1* | 2
COc1cccc(/C=C2\SC(=S)N(CC3CCCO3)C2=O)c1 (configuration not stated) | -1 | 13* | -1 | 0 | 0
COc1ccccc1CNC(=O)CN1C(=O)NC2(CCOc3ccccc32)C1=O (configuration not stated) | 1 | -2 | -1 | -2 | 0
Nc1[nH]nc2nnc(-c3c(-c4ccccc4)nn4ccccc34)cc12 | · | -3 | · | -2 | -2
CC(C)c1ccc(C(O)Cc2nc3ccccc3n2C)cc1 (configuration not stated) | 0 | -4 | 4.6* | -1 | -1
COC(=O)C1CCCN(C(=O)C2CCN(S(=O)(=O)c3ccccc3[N+](=O)[O-])CC2)C1 (configuration not stated) | 0 | 1 | · | -1 | 2
O=C(NC1CC1)c1cccc(-c2cncc3nccn23)c1 | 0 | 4 | · | 0 | -1
COC(=O)CNC(=O)c1ccccc1 | -1 | 2 | 3 | -1 | -1
CCCCCCCCN1C(=O)[C@@H](CC(=O)N2CCN(C(=O)OCC)CC2)C[C@@]2(C(=O)OC)C1=C[C@H](C(C)C)O[C@@H]2C1CC1 | -1 | 2 | · | -1 | 0
CCOc1ccc(C2N(c3ccc(OC)cc3)C(=O)C3CCCN32)cc1OC (configuration not stated) | 0 | 1 | 4.8* | -2 | -1
CN1CCN(C(=O)c2cc(=O)c3cc(Cl)cc(Cl)c3o2)CC1 | 0 | 1 | 0 | 2.0* | 1
O=C(Cn1cc([N+](=O)[O-])cn1)Nc1ccccn1 | 0 | -2 | 1 | -1 | -1
Cc1cc(C)nc(NC(=S)Nc2ccc(F)cc2F)c1 | -1 | 0 | 0 | -2 | 1
Nc1ccc2oc3ccccc3c2c1 | 1 | 10 | 1 | 0 | 6.1*
COC(=O)C1CN(Cc2ccc(OC)cc2)CCS(=O)(=O)N1Cc1ccc(F)cc1 (configuration not stated) | 0 | -1 | · | -2 | 0
COC(=O)c1c(-c2ccc(C)cc2)csc1NC(=O)c1c(-c2ccccc2)noc1C | -1 | -5 | · | -2 | -1
O=C(Nc1ccc(N2CCCC2)c(Cl)c1)c1ccco1 | 4 | 12* | -1 | 0 | 3
Cc1nc2c(-c3ccc(Cl)cc3)cnn2c(N)c1-c1ccc(F)cc1 | -1 | -9 | 1 | -3 | -5
O=C(c1ccc([N+](=O)[O-])cc1)N1CCOCC1 | 0 | 0 | 0 | 8.9* | -1
SMILES | DAX1 inh-1 | hgDAF-12 ag | DAX1 inh-2 | ssDAF12 agonist | hcDAF12 agonist
CCOC(=O)c1nc(-c2ccc(OC)c(OC)c2)cnc1C#N | 1 | -4 | 6.9* | -1 | 4
CN1CCC(=NNC(=O)c2cc(-c3ccc(Cl)cc3)n[nH]2)CC1 | 1 | 8 | 1 | -2 | -1
O=C(NCCCN1CCc2ccccc2C1)C1CCN(S(=O)(=O)N2CCCC2)CC1 | 0 | 1 | -1 | 0 | 5.8*
CCC(c1nnc(SCC(=O)NCCc2ccc(OC)c(OC)c2)n1Cc1ccccc1)N(C)C (configuration not stated) | 0 | -1 | 3 | 1.2* | 0
C=CCSc1nnc(NC(=O)c2ccc3c(c2)OCCO3)s1 | 3.9* | 5 | 1 | -1 | 1
O=C1CCC(C(=O)OCc2cc(=O)oc3ccc4ccccc4c23)=NN1 | 0 | -1 | -1 | -1 | 2
CC(C)CN1C(=O)[C@@]2(CC(=O)N(C)C2c2ccccc2)c2cc(-n3cc(CO)nn3)ccc21 (some centres not stated) | 0 | 2 | · | -1 | -2
